Drawing on PubChem BioAssay AID463195 (Sanford-Burnham Center for Chemical Genomics, 2010), this text covers inhibition for 27 compounds.

Each structure is given as a SMILES string. Out of some 330,000 compounds screened, about 4,600 (1.4%) were called active.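 Rule for the calls: active = inhibition of 40% or more at the single tested concentration; inactive = the rest.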 The full list was thinned out, with actives kept by preference.

A short description of the experiment: growth inhibitors of isogenic TIM10 control yeast, primary screen, counter-screen for tim10-1 yeast inhibitor project, luminescence, uHTS (AID 463195).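 Note: wild-type TIM10 isogenic control strain grown at permissive 25 °C; 0% = DMSO yeast wells and 100% = minimal medium wells without yeast.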 The following applies: S. cerevisiae TIM10 strain growth, BacTiter-Glo luminescence, 24 h; at 10 µM; active compounds read high. A general note: The purpose of a counterscreen is to sort out artefacts and off-target activity.
As a reminder, the inhibition is the change of the read-out against control, counted positive when it falls. Turning to `Cc1ccc(NC(=S)N/N=C2/CCCc3c(C)cc(C)cc32)cc1`, the inhibition was -3.6% (inactive). The value for `COC(=O)CNc1nc(Cl)nc(N2CCC(C)CC2)n1` was -3.85% (inactive). The value for `CCN(CC)CC(=O)c1c[nH]c2ccc(OC)cc12` was -7.94% (inactive); that for `Cc1cc(C)nc(S/C=C/C(=O)c2ccccc2)n1` was 49% (active); that for `CCCC(C(=O)N1CCOCC1)N1C(=O)C2C3C=CC(C3)C2C1=O` (configuration not stated) was -10.3% (inactive). For the compound `CC(C)CC(=O)NC(=S)Nc1ccc(F)cc1F`, the inhibition was 41.9% (active). The value for `CSCCC(NS(=O)(=O)c1ccc(C)cc1)C(=O)N1CCCC1` (configuration not stated) was -9.58% (inactive); that for `Cc1nccc(-c2ccc(-n3c(C)ccc3C)cc2)n1` was 6.83% (inactive). The value for `O=c1c2ccccc2nnn1CSc1nc2sc3c(c2c(=O)n1CC1CCCO1)CCC3` (configuration not stated) was 25.8% (inactive); that for `COCCNC(=O)COc1ccc(N(C)S(=O)(=O)c2ccc3ccccc3c2)cc1` was 20.2% (inactive); that for `O=C(O)c1ccc(N/N=C/c2cn(-c3ccccc3)nc2-c2cccs2)cc1` was 56.3% (active). The value for `COc1ccc(C(=O)ON=C2c3ccccc3-c3ccccc32)cc1OC` was 18% (inactive); that for `CC(C)(C)n1ncc2c(=O)n(Cc3c(Cl)cccc3Br)cnc21` was 5.55% (inactive); that for `CN(Cc1nc(-c2cnccn2)no1)Cc1n[nH]c2c1CCCCC2` was 4.12% (inactive). `Cc1[nH]n(C(N)=S)c(=O)c1N=Nc1ccc(Cl)cc1Cl`: the inhibition is 50.4% (active). The value for `CCOc1ccc(CN2CCN(Cc3c[nH]c4ccccc34)CC2)cc1` was -10.6% (inactive); that for `Cc1ccc(C2=N/C(=C\c3ccc(OS(=O)(=O)c4ccc(C)cc4)cc3)C(=O)O2)cc1` was -5.54% (inactive).

Turning to `COC(=O)c1ccc(-n2cnc3ccccc32)nc1`, the inhibition is 10.4% (inactive). The value for `Cc1ccc2nc(-c3ccc(Br)cc3)cn2c1` was 40.3% (active); that for `C/C(N)=C(/C#N)C(=O)COC(=O)c1cc(-c2ccc(C)cc2)nc2ccccc12` was 23.8% (inactive); that for `CN(C)C(=O)COC(=O)c1cccc(S(=O)(=O)N2CC3(C)CC2CC(C)(C)C3)c1` (configuration not stated) was 5.89% (inactive). The value for `CCOC(=O)C(=CNc1cccc(C)n1)C(=O)OCC` was -4.77% (inactive); that for `CC(=O)OCC(COC(C)=O)OC(C)=O` was 5.8% (inactive); that for `Cc1onc(-c2ccccc2Cl)c1C(=O)OCC(=O)c1ccccc1` was 23.4% (inactive). For the compound `O=S(=O)(ON(c1ccccc1)S(=O)(=O)c1ccccc1)c1ccccc1`, the inhibition is 45.9% (active). The value for `CCOc1ccccc1NC(=S)NC(=O)CCc1ccccc1` was 11.7% (inactive). The value for `COc1ccc(-c2cc(C3CCN(c4ncccc4[N+](=O)[O-])CC3)[nH]n2)cc1` was 33% (inactive).
